Shown are actives, neighbours in structure and some others; about 3.2% of the full set was active somewhere.
Tau fluor cs: counter-screen for tau fibril formation inhibitors. tau K18 P301L Alexa594 fluorescence, heparin fibrillization. Potency, µM (top dose mostly 57.7 µM). hit rate 0.93% among 280,000. AID 1463; further: nearly all actives have a fitted effect of over 55% in size
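Human K18 P301L tau (15 uM unlabeled plus 0.24 uM Alexa 594-labeled, final) in 100 mM sodium acetate pH 7 was mixed with compound and 20 uM heparin and incubated 6 hr at 37 C.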
Tau fibril FP: inhibitors of human tau fibril formation | hit rate 0.39% among 280,000 | K18 P301L tau heparin fibrillization, Alexa594 FP, 6 h | AID 1468 | P10636 | Potency, µM (titrated, usually from 57.7 µM), most hits filed as inhibitors; further: nearly all actives have a fitted effect of over 55% in size
Target sequence (P10636 561-689 P618L limits assumed): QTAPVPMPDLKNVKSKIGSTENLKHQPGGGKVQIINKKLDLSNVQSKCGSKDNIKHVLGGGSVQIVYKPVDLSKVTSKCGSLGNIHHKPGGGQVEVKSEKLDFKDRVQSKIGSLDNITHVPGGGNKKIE
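Compound effects on tau fibrillization are measured by Alexa 594 fluorescence polarization (ex 555, em 632 nm). K18 P301L tau is used at 15 uM with 0.24 uM labeled tracer, and 20 uM heparin induces aggregation over 6 hr at 37 C.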
TR SRC2 fluor cs: counter-screen for TRb-SRC2 inhibitors: fluorescence interference; TRb/SRC2 Texas Red total fluorescence interference; Potency, µM (series often up to 106 µM); hit rate 0.29% among 280,000; active means well fitted curve in either direction with a large enough effect; inconclusive means small, poorly fitted or top-dose-only effect
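Human TRβ ligand-binding domain (0.6 uM) and Texas Red SRC2 peptide (20 nM) in Tris buffer with 1 uM T3 and 5% DMSO were incubated with pinned compound for 5 hr at ambient temperature. Total fluorescence was computed as S + 2P (555/632 nm).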
GoLoco inh red: inhibitors of human Gai1-RGS12 GoLoco interaction (red fluorophore); Gai1:RGS12 GoLoco peptide FP, rhodamine, 10 min; Potency, µM (titrated, usually from 61.6 µM), usual class: inhibitors; hit rate 0.44% among 230,000; P63096; AID 880; active means well fitted inhibition curve with a large enough effect, not every such curve was filed as active; inactive means no such curve, though single readings can be large or run the other way; further: nearly all actives have a fitted effect of over 30% in size
Tau ThT inhib: tau fibrillization inhibition (ThT binding); P10636; recombinant tau K18 P301L (four-repeat tau fragment), heparin-induced fibrillization, ThT fluorescence; Potency, µM (series often up to 57.4 µM), actives largely listed as inhibitors; hit rate 2.1% among 270,000; AID 1460; further: nearly all actives have a fitted effect of over 55% in size
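In this qHTS, human K18 P301L tau is incubated with compound and heparin for 6 hr at 37 C, and Thioflavin T fluorescence then reports fibril load.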
TRb-SRC2 inh: disrupts binding of human TR beta to SRC2; P10828; TRbeta-SRC2 peptide binding, fluorescence polarization; receptor liganded with 1 µM T3; Potency, µM (top dose mostly 106 µM), actives largely listed as inhibitors; hit rate 0.065% among 280,000; further: nearly all actives have a fitted effect of over 50% in size
Target sequence (P10828 whole entry, looked up): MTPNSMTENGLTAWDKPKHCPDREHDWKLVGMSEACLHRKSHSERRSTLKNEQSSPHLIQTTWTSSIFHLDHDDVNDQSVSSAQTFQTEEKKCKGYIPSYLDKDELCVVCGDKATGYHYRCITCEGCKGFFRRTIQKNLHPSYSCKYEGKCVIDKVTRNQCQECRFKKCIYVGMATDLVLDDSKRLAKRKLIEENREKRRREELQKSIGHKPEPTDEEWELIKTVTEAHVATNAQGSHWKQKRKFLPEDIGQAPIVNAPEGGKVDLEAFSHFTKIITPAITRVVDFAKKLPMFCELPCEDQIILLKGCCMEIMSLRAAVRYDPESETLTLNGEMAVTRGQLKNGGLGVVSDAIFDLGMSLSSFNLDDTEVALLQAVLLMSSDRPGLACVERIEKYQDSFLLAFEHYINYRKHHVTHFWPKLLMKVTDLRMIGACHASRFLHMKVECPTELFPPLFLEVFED
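Human TRb ligand-binding domain (0.6 uM) is mixed with 20 nM Texas Red SRC2 peptide and 1 uM T3; after compound addition and 5 hr at ambient temperature, polarization is measured and normalized to unbound and bound controls.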
Numbers stand for hits; i = inactive; ? = inconclusive; nt = no result given; [ ] = remark or other dose. Unless noted, the call rests on the fitted dose curve; in most records, active means well fitted curve in the direction sought with a large enough effect; inconclusive means small, poorly fitted or top-dose-only effect, or another doubt; inactive means no such curve, though single readings can be large; an effect the other way counts as inactive or inconclusive.

SMILES | Tau fluor cs | Tau fibril FP | TR SRC2 fluor cs | GoLoco inh red | Tau ThT inhib | TRb-SRC2 inh
Cc1ccc(-n2c(=O)cc(N3CCN(c4ccccc4Cl)CC3)[nH]c2=O)cc1 | i | i | i | nt | i | i
OC1CC2CC[C@H](C1)N2CCCN1c2ccccc2Sc2ccc(Cl)cc21 (stereo partly drawn) | nt | nt | nt | i[14.2 µM] | nt | nt
COc1ccc(NCC(=O)N/N=C/c2cc([N+](=O)[O-])ccc2N2CCCC2)cc1 | ? | i | i | i | 11.2µM | i
Cc1cc(C(=O)COC(=O)c2cc(O)c3ccccc3c2O)c(C)n1CC1CCCO1 (stereo not drawn) | ? | ? | i | i | 14µM | i
Cc1cccc(OCCn2c(SCC(=O)O)nc3ccccc32)c1 | i | i | i | nt | i | i
O=C(Nc1cccc(Cl)c1)Nc1csc([N+](=O)[O-])c1 | 8.9µM[quencher] | ? | i | i | 16µM | i
CC1=CC23C(=O)C(C=C(CO)[C@@H](O)[C@]2(O)[C@H]1O)[C@H]1[C@@H](C[C@H]3C)C1(C)C (stereo partly drawn) | nt | nt | i | nt | nt | i
Cc1ccc(N=Nc2c(N)[nH]n3c(=O)cc(-c4ccccc4)nc23)cc1 | ? | i | i | i | 3.16µM | i
COc1ccc(NC(=S)Nc2ccc(OCc3ccccc3)cc2)c(OC)c1 | 14.1µM[quencher] | ? | i | i | ? | i
Nc1nc(N)c(N=Nc2ccc(S(N)(=O)=O)cc2)c(=O)[nH]1 | i | i | i | i | 20µM | i
CC1=NN(c2ccc(Cl)cc2)C(=O)/C1=C\c1cccn1-c1ccc(S(N)(=O)=O)cc1 | 11.2µM[quencher] | i | i | i | 7.08µM | i
Cc1ccc(S(=O)(=O)N[C@H]2COC(=O)C/C=C\[C@@H](C)[C@H](NS(=O)(=O)c3ccc(C)cc3)COC(=O)[C@H](C)NC(=O)C/C=C\[C@H]2C)cc1 | i[11.6 µM] | i[11.6 µM] | i[11.2 µM] | nt | ? | i[11.2 µM]
CCOc1ccc(C(=O)NCC(c2ccco2)S(=O)(=O)c2cccs2)cc1 (stereo not drawn) | i | i | i | nt | i | i
CC1CCCN(c2ccc(/C=C(\C#N)c3nn(-c4ccccc4)c(N)c3C#N)cc2[N+](=O)[O-])C1 (stereo not drawn) | ? | i | i | i | 14µM | i
Cc1cc(SCC(=O)N/N=C/c2ccc(O)cc2O)c(C)cc1Br | 16µM[quencher] | i | i | i | ? | i
Nc1ccc(-n2nnnc2CN2CCOCC2)cc1 | i | i | i | i | i | i
COc1ccc(-n2c(=O)c(-c3cccs3)nc3cnc(N(C)C)nc32)cc1 | nt | nt | nt | i | nt | nt
CC1CCN(c2ccc(/C=C(\C#N)c3nn(-c4ccccc4)c(N)c3C#N)cc2[N+](=O)[O-])CC1 | ? | i | i | i | ? | i
Cc1ccc(OCCSc2nc3ccc(NC(=O)c4cccs4)cc3s2)cc1 | ? | ? | ? | nt | ? | i
COc1ccccc1CNc1ncncc1-c1ccc(C(=O)N(C)C)cc1 | nt | nt | nt | i | nt | nt
N#C/C(=C/c1ccc(N2CCCCCC2)o1)c1ccc(Cl)cc1 | ? | ? | i | i | 25µM | i
COC(=O)c1c(-c2ccccc2)c(-c2ccccc2)nn(C)c1=O | i | i | i | nt | i | i
COc1ccc(C2CC(c3ccccc3)=NN2c2ccc(/C=N/NC(=O)c3ccncc3)cc2)cc1 (stereo not drawn) | 13µM[quencher] | ? | i | i | ? | i
FC(F)(F)c1ccc2c(c1)NCC1CCCN21 (stereo not drawn) | ? | i | i | i | ? | i
CCCCCC(O)c1ccc([C@H]2CCC(=O)[C@@H]2CCCCCCC(=O)O)cc1 (stereo partly drawn) | nt | nt | i | nt | nt | i
SMILES | Tau fluor cs | Tau fibril FP | TR SRC2 fluor cs | GoLoco inh red | Tau ThT inhib | TRb-SRC2 inh
Cn1cc([N+](=O)[O-])c(C(=O)Nc2cc(Oc3ccccc3)cc([N+](=O)[O-])c2)n1 | ? | i | ? | i | i | i
CC1=CC(C)(C)Nc2ccc(OC(=O)CCN3C(=O)c4ccccc4C3=O)cc21 | ? | ? | i | i | ? | i
O=C(/C=C/c1cccs1)Nc1ccc(N2CCOCC2)c(S(=O)(=O)Nc2ccccc2Cl)c1 | ? | ? | i | i | i | i
CCOC(=O)c1ccc(NC(=O)c2c(NCc3cccs3)sc3c2CCCCC3)cc1 | i | ? | ? | nt | 22.4µM | i
NN/C(=C\[N+](=O)[O-])Nc1ccc(Cl)cc1 | ? | i | i | i | 16µM | i
COc1ccc(CCN2C(=O)CC(Nc3ccc(N4CCOCC4)cc3)C2=O)cc1OC (stereo not drawn) | i | i | i | i | 13µM | i
COc1cc(C2Nc3cccc4cccc(c34)N2)ccc1OC(C)=O | ? | i | i | i | ? | i
O=C(COc1ccccc1C(=O)N/N=C\c1ccc(O)c(O)c1)N/N=C/c1ccc(O)c(O)c1 | ? | i | i | i | 13µM | i
CCOc1ccc(NC(=O)c2c(NCc3cccnc3)sc3c2CCC(C)C3)cc1 (stereo not drawn) | ? | i | i | nt | 15.8µM | i
COc1cccc(-c2nc(NCC3CCCO3)c3ccccc3n2)c1O (stereo not drawn) | 20µM[quencher] | i | i | i | ? | i
COc1ccc(-c2nnc3n2N=C(c2cc(OC)ccc2OC)CS3)cc1 | nt | nt | i | nt | nt | i
CC(C)=CC[C@@H](O)C1=CC(=O)c2c(O)ccc(O)c2C1=O | ? | 12.6µM | 28.2µM[quencher] | i | 4.47µM | i
COc1ccc2[nH]c(-c3ccccc3)cc2c1 | 12.6µM[quencher] | i | i | i | ? | i
O=C(O)CCC(NC(=O)C1CCCN1C(=O)OCc1ccccc1)C(=O)O (stereo not drawn) | i | i | i | i | i | i
CC(C)NC(=O)c1cc(-c2ccco2)nn1-c1ccc(Cl)cc1 | i | i | i | i | ? | i
COc1ccc(COc2cc(-c3cccc(OC)c3)nc3ccc(N)cc23)cc1 | 13µM[quencher] | ? | i | i | ? | i
CC[C@@H]1C(c2cccc(Cl)c2)=NN(c2ccc(Br)cc2)[C@H]1C(=O)N1CCOC1=O | ? | i | i | i | ? | i
CN(C)c1ccc(/C=N/N2CCN(c3ccccn3)CC2)cc1 | i | i | i | i | 1.8µM | i
Cc1ccc2c(c1C)NC(C(=O)O)C1CC=CC21 (stereo not drawn) | ? | ? | i | i | 11.2µM | i
CCN1/C(=C\c2ccc3cc(C)ccc3[n+]2CC)Sc2cc(C)c(C)cc21 | ? | ? | i | i | 7.94µM | i
COc1ccccc1N1CCN(S(=O)(=O)c2cccs2)CC1 | i | i | i | i | i | i
C[n+]1ccccc1C1CCCC/C1=N\NC(N)=S (stereo not drawn) | i | i | i | 10µM | i | i
COc1ccc2[nH]cc(CCNc3ncnc4ccc(-c5c(C)noc5C)cc34)c2c1 | nt | nt | nt | i | nt | nt
CCOc1cc(CNC(=O)Cn2c(=O)c3cccn3c3ccc(F)cc32)cc(OCC)c1OCC | i | i | i | nt | i | i
